# Assay results reported in PubChem BioAssay AID686979 (National Center for Advancing Translational Sciences (NCATS), 2013).
# The whole screen tested about 420,000 compounds, of which about 50,000 (12%) were called active. Another 26% or so got no clear call; they are omitted. Calls come from the whole dose curve; as a rule, active = well fitted inhibition curve with a large enough effect; inconclusive = small, poorly fitted or top-dose-only effect; inactive = flat fitted curve, though single readings scatter. The entries come from a sample that favours actives as a whole. Where a call stands in place of a potency, no number is given.
# Experiment: qHTS for Inhibitors of human tyrosyl-DNA phosphodiesterase 1 (TDP1): qHTS in cells in presence of CPT; note: nearly all actives have a fitted effect of over 55% in size
# Conditions: chicken DT40 Tdp1-/-;hTDP1 cells + 20 nM CPT, ATP luminescence, 48 h; series mostly up to 46.2 µM
# How it was run: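 Chicken DT40 Tdp1-/- cells stably complemented with human TDP1 were seeded at 400 cells/well in medium containing 20 nM camptothecin, exposed to pin-transferred compounds, and grown at 37 °C for at least 48 hr. Viability was read as ATP luminescence.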
# Potency is the fitted concentration of half-maximal effect.
Compound,"activity change, negative = growth inhibition",Potency
CCc1cc2c(cc3c(=O)n(CC(=O)N4CCN(c5cc(Cl)ccc5C)CC4)ncn32)s1,,inactive
C/C(Nc1ccc2oc(=O)ccc2c1)=C1/C(=O)CC2[C@@H]1C2(C)C (stereo partly drawn),6.03% [at 9.04 µM] (inactive),
CN1CCN(S(=O)(=O)c2cccc(C(=O)O)c2)CC1,,inactive
CCN(CC(=O)NCC(=O)Nc1cccc(C)c1C)Cc1ccccc1,,inactive
CC1(C(=O)NS(=O)(=O)c2ccc(C#N)cc2)CCN1C(=O)c1ccc(C2CCCCC2)cc1 (stereo not drawn),,inactive
Cn1cnc([N+](=O)[O-])c1Sc1n[nH]c(N)n1,,inactive
CCCCn1c(=N)c(S(=O)(=O)c2ccccc2)cc2c(=O)n3cccc(C)c3nc21,,inactive
Cc1ccc(C2Nc3cccc4cccc(c34)N2)cc1,,2.59 µM (active)
CCCOc1ccc(/C(O)=C2/C(=O)C(=O)N(CCN(C)C)C2c2ccc(OC)c(OC)c2)cc1 (stereo not drawn),,inactive
CCCN1C2CCCC1CC(NC(=O)NC13CC4CC(CC(C4)C1)C3)C2 (stereo not drawn),,16.4 µM (active)
CCOc1ccc(CNC(=O)c2cc(-c3ccc(Cl)s3)nc3ccccc23)cc1,,20.6 µM (active)
O=C(CCl)Nc1cccc(CP(=O)(c2ccccc2)c2ccccc2)c1,,3.26 µM (active)
CCOC(=O)c1ccc(NC(=O)CSc2ncccn2)cc1,,inactive
COc1cc(C(CCN2CCN(c3ccccc3)CC2)c2c(OC)cc(OC)c3ccc(=O)oc23)cc(OC)c1OC (stereo not drawn),,23.1 µM (active)
COc1ccc(C2Nc3ccccc3C(=O)N2c2ccc(F)cc2)cc1Cn1nnc2ccccc21 (stereo not drawn),,inactive
COc1ccc(N2C(=O)NC(NS(=O)(=O)c3ccc(Cl)cc3)(C(F)(F)F)C2=O)cc1 (stereo not drawn),,inactive
O=C(NCc1ccncc1)c1cccc(NS(=O)(=O)c2ccc(F)c(F)c2)c1,,inactive
CCCCNC(=O)CSc1nc2ccc(NC(=O)CSc3nnc(COc4ccccc4C)n3C)cc2s1,,inactive
COc1ccc(Sc2nc(-c3ccccc3)ncc2OC)cc1,,inactive
O=C(Cn1cnc2cc([N+](=O)[O-])ccc2c1=O)NC(=O)NCc1ccccc1,,inactive
O=C1CCC/C=C\C[C@@H](CC(=O)N(CCO)Cc2ccccc2)C(=O)NCCO1,,inactive
Cc1cc(C(=O)OC(C)C(=O)NC2CCCCC2C)c(C)o1 (stereo not drawn),,inactive
CCOC(=O)c1ccc(Nc2cc(C)nc3nc(C)nn23)cc1,,inactive
COc1ccc(CC(=O)Nc2nc(-c3ccc(F)c(F)c3)cs2)cc1OC,,10.3 µM (active)
COc1ccc(OC)c(C(O)c2nc3ccccc3n2C)c1 (stereo not drawn),,inactive
CCn1ccnc1CNC(=O)CC1C(=O)NCCN1Cc1ccc(F)cc1Cl (stereo not drawn),,inactive

Compound,"activity change, negative = growth inhibition",Potency
COc1ccc(-c2cc3ccc(OCc4nn[nH]n4)cc3oc2=O)cc1,,inactive
CCCCN1C(=O)C(=O)N(CC(=O)Nc2cccc(C(C)=O)c2)C1=O,,inactive
CCCCN(C(=O)c1ccc(S(=O)(=O)N2CCOCC2)cc1)C1CCS(=O)(=O)C1 (stereo not drawn),,inactive
Nc1nnnn1/N=C/c1cc([N+](=O)[O-])ccc1O,,inactive
Cc1cccc(C(=O)Nc2ccc(-c3nc4ccccc4s3)c(C)c2)c1,,inactive
CSc1nc(O)c(Cc2ccccc2)c(=O)[nH]1,,inactive
CC(C)C1C(=O)N(Cc2cn(CCC3OCCO3)nn2)CCS(=O)(=O)N1Cc1ccc(-c2ccccc2C(F)(F)F)cc1 (stereo not drawn),,13 µM (active)
Cc1ccc(CN2CCCOCCS2(=O)=O)cc1,,inactive
COc1ccc(OC)c(C(=O)NC2CCCc3c2cnn3-c2cc(C)cc(C)c2)c1 (stereo not drawn),,29.1 µM (active)
COc1ccc(CN2CCN(Cc3ccc(OC)c(OC)c3OC)CC2)cc1,,inactive
CCOC(=O)Cc1cccc(-c2cc(CCCCCCc3ccc(O[C@H]4O[C@H](COC(C)=O)[C@@H](OC(C)=O)[C@H](OC(C)=O)[C@@H]4OC(C)=O)c(-c4cccc(CC(=O)OCC)c4)c3)ccc2O[C@H]2O[C@H](COC(C)=O)[C@@H](OC(C)=O)[C@H](OC(C)=O)[C@@H]2OC(C)=O)c1,,inactive
CN1CCN(NC(=O)Nc2ccc(Br)cc2)CC1,,inactive
Cc1ccc(-c2onc(C)c2C)cc1S(=O)(=O)Nc1ccccn1,,inactive
COc1ccc(CNC(=O)c2nnn(CC(=O)Nc3cc(C)cc(C)c3)c2N)cc1,,inactive
O=C(Nc1ccccc1Cl)c1ccc2nsnc2c1,,inactive
COC(=O)C1=C(C(=O)OC)[C@@H]2N(Cc3ccccc3)c3ccccc3[C@@]23C[C@@H](C(=O)OC)N(S(=O)(=O)c2ccc(C(F)(F)F)cc2)C3=N1,,inactive
COc1ccc(-c2nc3c4ccccc4n(CC(=O)Nc4ccc(C(C)=O)cc4)c(=O)n3n2)cc1,,inactive
COC(=O)c1sc2[nH]c(=S)n(N)c(=O)c2c1C,,inactive
COc1cc(OC)cc(C(=O)Nc2ccc3nc(Nc4cccc(C(F)(F)F)c4)cc(C)c3c2)c1,,9.2 µM (active)
Cc1ccc(Nc2ccc(C(N)=O)cc2[N+](=O)[O-])cc1,,inactive
CC(C)C[C@@H](CO)N1CCN(Cc2ccc(O)cc2)CCC1=O,,inactive
COc1ccc(OC)c(NC(=O)C2CCCN2S(=O)(=O)c2ccc3c(c2)CC(C)N3C(C)=O)c1 (stereo not drawn),,20.6 µM (active)
COc1cccc(-n2cc(C(=O)O)c3ccccc3c2=O)c1,,inactive
Cc1ccc(C(=O)NC(C)c2ccccc2)cc1Br (stereo not drawn),,inactive
C=CCOc1nc2c(c(=O)n(C)c(=O)n2C)n1Cc1ccc(Cl)cc1Cl,,18.4 µM (active)
Cc1ccc(Cl)cc1NC(=O)c1ccccn1,,inactive

Compound,"activity change, negative = growth inhibition",Potency
Cc1ccc(NC(=O)CSCC(=O)Nc2sccc2C#N)cc1,,inactive
Cc1ccc(C(=O)N2CC(=O)Nc3ccccc32)o1,,inactive
O=C(NC1CC1)C1CCCN(C(=O)NC2CCCCC2)C1 (stereo not drawn),,inactive
Cc1ccc2c(C)nc(N3CCCC(C(=O)NC(C)(C)CO)C3)nc2c1 (stereo not drawn),-5.72% [at 9.04 µM] (inactive),
COc1ccccc1CN1CCC(CNC(=O)c2cnn(-c3ccccc3Cl)c2C2CCN(C(=O)OC(C)(C)C)CC2)CC1,,8.2 µM (active)
Cc1cccc(C)c1N1CCN(S(=O)(=O)N2CCCCC2)CC1,,inactive
Cc1cc(C)cc(N)c1,,inactive
O=C(O)C(=Cc1ccc([N+](=O)[O-])cc1)CCc1ccccc1,,inactive
Cc1ccnc(SC2CC(=O)N(c3ccccc3)C2=O)n1 (stereo not drawn),,inactive
C=C1C(=C/C=C2\CCC[C@]3(C)[C@@H]([C@H](C)CCCC(C)(C)O)CC[C@@H]23)C[C@@H](O)C[C@@H]1O,,9.44 µM (active)
O=C(C[C@H]1C[C@@H]2c3cc(NC(=O)C4CCC4)ccc3O[C@@H]2[C@H](CO)O1)NC1CCCCC1,,inactive
O=C(COc1ccccc1F)OCc1cc(=O)n2nc(C3CCCCC3)sc2n1,,inactive
COc1ccccc1C(=O)NCCC(=O)NC(C)CCc1ccccc1 (stereo not drawn),,inactive
CC1C(=O)Nc2ccccc2N1C(=O)c1c(F)cccc1F (stereo not drawn),,inactive
CC1(C(=O)NCc2ccco2)Cc2c(-c3ccc4c(c3)OCO4)ccnc2O1 (stereo not drawn),,0.82 µM (active)
CC(C)Nc1ccc(-n2nc3ccccc3[n+]2[O-])cc1,,inactive
O=[N+]([O-])c1ccccc1SNc1ccccn1,,20.6 µM (active)
Cc1ccc(S(=O)(=O)N[C@H](CO)C(C)C)cc1,,inactive
COc1ccc(NS(=O)(=O)c2ccc(N3CCOCC3)c(NC(=O)/C=C/C(=O)O)c2)cc1,,inactive
Cc1cccc(C)c1OCC(=O)NC(Cc1c[nH]c2ccccc12)C(=O)O (stereo not drawn),,inactive
Cc1ccc(C2=CSC3=NS(=O)(=O)CCN23)cc1C,,inactive
Cc1nc2sccn2c(=O)c1S(=O)(=O)NCCc1ccccc1,,inactive
O=C(CN1CCC(NC(=O)C2CC2)CC1)Nc1ccccc1[N+](=O)[O-],,inactive
COCCN1CCN(C(=O)c2cc(COc3ccc(F)cc3Cl)on2)CC1,,inactive
c1ccc2cc3[nH]c(CN4CCCCC4)nc3cc2c1,,inactive
O=C(Nc1ccc(NC(=O)c2ccc3c(c2)OCO3)cc1)c1cccc(Cl)c1,,inactive

Compound,"activity change, negative = growth inhibition",Potency
Cc1ccc2c(NC(=O)C3CC3)cccc2n1,,inactive
ClC1(Cl)CC1CSc1ncn[nH]1 (stereo not drawn),,inactive
Cc1cccn2c(=O)c(/C=C(\C#N)S(=O)(=O)c3ccc(Cl)cc3)c(N3CCC(C(N)=O)CC3)nc12,,inactive
Cc1ccnc(Nc2nc3ccccc3s2)n1,,inactive
O=C(CCNC(=O)C1CCN(S(=O)(=O)c2ccccc2)CC1)NC1CC1,,inactive
Cc1oc2ccc(O)c(CN3CCC(C)CC3)c2c1C(=O)Nc1ccccc1,,14.6 µM (active)
Cc1c(C(=O)N(C)CCc2cnn(C)c2)oc2c(F)cccc12,,inactive
Cc1cccc(N2CCN(C(c3ccc(N(C)C)cc3)c3nnnn3C(C)(C)C)CC2)c1C (stereo not drawn),,inactive
CCn1nc(C(=O)NNC(=O)C2CSC3(C)CCC(=O)N23)c2ccccc2c1=O (stereo not drawn),,inactive
O=C(N/N=C\c1cccnc1)c1cc(-c2ccccc2)nc2c(Cl)cccc12,,10.3 µM (active)
COc1ccc(N2CCN(C(=O)c3c(C)oc4nc(C)nc(N5CCCC5)c34)CC2)cc1,,inactive
CC(C)Oc1ccc(/C=C(\NC(=O)/C=C/c2ccco2)C(=O)NCCc2nc3ccccc3[nH]2)cc1,,18.4 µM (active)
COc1ccc(-c2oc3ncnc(NCCCO)c3c2-c2ccc(OC)cc2)cc1,,20.6 µM (active)
Cc1ccc2nc(-c3ccc(C)c(NC(=O)Cc4ccccc4)c3)oc2c1,,inactive
CS(=O)(=O)Nc1ccc(C(=O)N2CCCC2)cc1,,inactive
Cc1nn(C)cc1S(=O)(=O)N1CCN(c2ccc(F)cc2)CC1,,inactive
Cc1ccc(CNC(=O)c2c(-c3ccccc3)noc2C)cc1,,inactive
Cc1ccnc(SCC(N)=O)n1,,inactive
O=C(c1cc(S(=O)(=O)N2CCOCC2)ccc1Cl)N1CCOCC1,,inactive
Cc1cccc(C(=O)Nc2ccc(C(=O)/C=C/c3cccs3)cc2)c1,,16.4 µM (active)
O=C(CCC(=O)c1cccs1)Nc1nc2ccccc2s1,,inactive
CCOc1ccccc1CNC(=O)C1CCCN(S(=O)(=O)c2ccc3c(ccn3C)c2)C1 (stereo not drawn),,14.6 µM (active)
Cc1cc(=O)oc2c3c(cc(OCC(=O)NCCC(=O)N[C@@H](C)C(=O)O)c12)OC(C)(C)CC3,,inactive
Cc1nnc(NC(=O)Nc2ccc(Cl)c(Cl)c2)s1,,23.1 µM (active)
COc1cc(OC)cc(C(=O)NCCSCc2ccc(Cl)cc2)c1,,inactive
